Measurements from PubChem BioAssay AID504700 (The Scripps Research Institute Molecular Screening Center, 2011).
The campaign covered roughly 340,000 compounds. About 270 (0.079%) were called active.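 Rule for the calls: active = activation above a cutoff set at the mean over all compounds plus 3 SD (cut at about 18% in these data); inactive = the rest.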 The entries come from a sample that favours actives as a whole.

The compounds below were run against cAMP-dependent protein kinase catalytic subunit beta (Homo sapiens) + cAMP-dependent protein kinase type II-beta regulatory subunit (Homo sapiens) (UniProt P22694+P31323) (assay: activators of PKA-R2B holoenzyme, primary screen, biochemical, fluorescence polarization, Cy5-IP20, human (AID 504700;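 note: higher means more holoenzyme dissociation and a rise in polarization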)). Details: PKA-R2B holoenzyme dissociation, at 11.4 µM, hits give high values, 0% DMSO only, 100% 113 µM cGMP, R2B truncated from residue 108, S112A mutant.
Chain of cAMP-dependent protein kinase catalytic subunit beta (Homo sapiens) + cAMP-dependent protein kinase type II-beta regulatory subunit (Homo sapiens) (P31323 whole entry, looked up, other chains not shown, the tested form may be a part): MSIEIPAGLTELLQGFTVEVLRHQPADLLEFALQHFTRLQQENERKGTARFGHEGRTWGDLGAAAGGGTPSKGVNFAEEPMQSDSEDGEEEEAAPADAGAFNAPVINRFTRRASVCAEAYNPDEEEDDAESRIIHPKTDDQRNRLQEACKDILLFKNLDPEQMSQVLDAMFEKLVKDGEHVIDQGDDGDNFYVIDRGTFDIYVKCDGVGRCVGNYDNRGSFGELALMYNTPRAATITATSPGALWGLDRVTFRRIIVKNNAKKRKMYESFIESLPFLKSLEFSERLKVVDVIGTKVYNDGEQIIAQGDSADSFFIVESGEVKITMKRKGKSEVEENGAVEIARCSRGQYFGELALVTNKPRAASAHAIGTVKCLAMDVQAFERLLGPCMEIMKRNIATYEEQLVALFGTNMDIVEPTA

Q: Which activation does the source give for `C[C@H]1CN([C@@H](C)CO)C(=O)c2cc(C3=CCCCC3)cnc2O[C@@H]1CN(C)C(=O)Cc1ccccc1` here?
A: 4.23% (inactive)

Q: With `O=C(OCc1cn([C@H]2C[C@H](c3ccccc3)N(C(=O)c3cccs3)C[C@@H]2O)nn1)c1ccccc1` as the compound, how does the activation read?
A: 4.15% (inactive)

Q: `COc1ccc(C(=O)NCC2CCCO2)cc1S(=O)(=O)NCc1ccc(Cl)cc1` (centres undefined) was tested. Which activation did it give?
A: -8.65% (inactive)

Q: For `CSc1ncnc2c1ncn2CCCNCc1cccs1`, which activation is on record?
A: 2.56% (inactive)

Q: Which activation does the source give for `CCCCN1CC(C)(C)[C@H](CC(=O)Nc2ccc(Br)cc2)C1=O` here?
A: -7.25% (inactive)

Q: `O=C(OCC(=O)N1CCCCCC1)c1cccc(Cl)c1Cl` was tested. Which activation did it give?
A: -0.23% (inactive)

Q: How did the activation turn out when `CCOC(=O)c1cc(-c2sc(NC(=O)c3ccccc3)nc2C)n(Cc2ccccc2)n1` was run?
A: -0.16% (inactive)

Q: Which activation does the source give for `CCCCN(C(C)=O)c1ccc2c(c1)C1CC2CCN1Cc1ccccc1` (centres undefined) here?
A: 2.7% (inactive)

Q: For `Cc1sc2ncnc(SCC(=O)NC3CCS(=O)(=O)C3)c2c1C` (centres undefined), which activation is on record?
A: -9.19% (inactive)

Q: How did the activation turn out when `O=C(NCCOc1ccccc1)N1[C@H]2CC[C@@H]1C=C(c1ccc(F)cc1OCc1ccccc1)C2` was run?
A: -0.02% (inactive)

Q: `Nc1nnn(CC(=O)N/N=C/c2ccc(O)cc2)n1` was tested. Which activation did it give?
A: -7.14% (inactive)

Q: Which activation does the source give for `O=Nc1c(O)cc(O)c2ccccc12` here?
A: -0.7% (inactive)

Q: With `CN(Cc1ccccc1)C(=O)CCC1CCN(C(=O)c2ccco2)CC1` as the compound, how does the activation read?
A: 2.88% (inactive)

Q: `COc1cccc(OC)c1C(=O)N1CCN(Cc2ccccc2F)CC1` was tested. Which activation did it give?
A: -3.43% (inactive)

Q: For `COC(=O)c1ccccc1N=NNc1ccc([N+](=O)[O-])cc1`, which activation is on record?
A: 7.66% (inactive)

Q: `Cc1ccc([C@H]2N[C@]3(CCCN(CC4CCCCC4)C3=O)[C@H]3C(=O)N(Cc4ccccc4)C(=O)[C@@H]23)cc1` was tested. Which activation did it give?
A: -3.62% (inactive)

Q: With `O=C(CN(C(=O)CCC(=O)Nc1nccs1)c1ccc(F)cc1)NCc1ccc2c(c1)OCO2` as the compound, how does the activation read?
A: 18.4% (active)

Q: For `O=C(CNC(=O)c1ccco1)OCC(=O)c1ccccc1`, which activation is on record?
A: 3.42% (inactive)

Q: For `O=S(=O)(NCCc1ccccc1)c1ccccc1`, which activation is on record?
A: -0.17% (inactive)

Q: For `CN1CCn2cnc(C(=O)NCC(=O)OC(C)(C)C)c2C1=O`, which activation is on record?
A: 6.86% (inactive)

Q: For `C[C@@H]1Cn2cnc(C(=O)Nc3ccc(CNC(=O)OC(C)(C)C)cc3)c2C(=O)N1`, which activation is on record?
A: -0.19% (inactive)

Q: With `O=C1NC(Cc2ccccc2)c2nc3ccc(Br)cc3c(=O)n2-c2cc3ccccc3cc21` (centres undefined) as the compound, how does the activation read?
A: -6.52% (inactive)

Q: `COCCCn1c(=O)/c(=C/c2ccccc2OC(C)C)s/c1=C(\C#N)C(=O)Nc1ccc(C(=O)O)cc1` was tested. Which activation did it give?
A: 0.06% (inactive)

Q: With `O[C@H]1C[C@H](c2ccc(Cl)cc2)N(Cc2cccs2)C[C@@H]1n1cc(C2CC2)nn1` as the compound, how does the activation read?
A: -5.34% (inactive)

Q: For `C[C@H]1CN([C@@H](C)CO)C(=O)c2cc(Br)cnc2O[C@H]1CN(C)S(=O)(=O)c1cccs1`, which activation is on record?
A: -1.49% (inactive)

Q: How did the activation turn out when `O=C(NCc1nnnn1-c1ccc(Cl)cc1)c1ccc([N+](=O)[O-])o1` was run?
A: -12% (inactive)

Q: `C[C@@H]1CN([C@@H](C)CO)C(=O)c2cc(NS(C)(=O)=O)ccc2O[C@@H](C)CCCCO[C@H]1CN(C)C(=O)Nc1ccc2c(c1)OCO2` was tested. Which activation did it give?
A: 3.71% (inactive)

Q: For `O=C(c1ccccc1)N1CCN(c2cc(-c3ccccc3)nc3cc(-c4cccc(Cl)c4)nn23)CC1`, which activation is on record?
A: -2.44% (inactive)

Q: For `COC(=O)C[C@H]1C[C@@H]2c3cc(NC(=O)Nc4ccccc4)ccc3O[C@@H]2[C@@H](CO)O1`, which activation is on record?
A: 6.99% (inactive)

Q: `CN1OC[C@@H]2CN(C(=O)c3ccc(-c4ccccc4)cc3)[C@H](c3ccc(-c4cccc(F)c4)cc3)C[C@@H]21` was tested. Which activation did it give?
A: -8.75% (inactive)

Q: Which activation does the source give for `O=C(c1cccs1)N1C[C@H](n2cc(C3CC3)nn2)[C@@H](O)C[C@@H]1c1ccccc1` here?
A: 5.94% (inactive)

Q: For `CCC1NC(=O)c2cccnc2-n2c1nc1ccc(C)cc1c2=O` (centres undefined), which activation is on record?
A: 2.84% (inactive)

Q: With `CNC(=O)c1ccc(CN(C)C(=O)c2cc(C3CC3)nc3c2cnn3C(C)C)cc1` as the compound, how does the activation read?
A: -10% (inactive)

Q: With `COCC1CCCCN1C(=O)c1cc(COc2ccc(C)c(C)c2)on1` (centres undefined) as the compound, how does the activation read?
A: -6.78% (inactive)

Q: `COC(=O)C[C@H]1C[C@@H]2c3cc(N(C)C)ccc3O[C@@H]2[C@H](CO)O1` was tested. Which activation did it give?
A: 5.15% (inactive)

Q: How did the activation turn out when `COc1cccc(OCC(=O)NCCS(=O)(=O)N2CCN(c3ccccc3)CC2)c1` was run?
A: 0.99% (inactive)

Q: With `Cc1nonc1C(=O)N/N=C/c1ccc(O)cc1` as the compound, how does the activation read?
A: -0.48% (inactive)

Q: Which activation does the source give for `CCCCN1C(=O)C(CC(=O)NCc2cccs2)CC(C(=O)N2CCOCC2)=C1C` (centres undefined) here?
A: 3.17% (inactive)

Q: With `COc1ccccc1-n1c(SCC(=O)Nc2ccc(Cl)cc2)nc(O)c(Cc2ccccc2)c1=O` as the compound, how does the activation read?
A: 0.18% (inactive)

Q: For `Cc1ccc([C@H]2C[C@H](O)[C@@H](n3cc(COC(=O)c4ccccc4)nn3)CN2C(=O)C2CCCCC2)cc1`, which activation is on record?
A: -12.7% (inactive)

Q: `COC(=O)C(Cc1c[nH]c2ccccc12)NC(=O)CCNC(=O)c1ccco1` (centres undefined) was tested. Which activation did it give?
A: 7.88% (inactive)

Q: For `Cc1ccn2c(-c3csc(Nc4ccc(C(=O)O)cc4)n3)c(C)nc2c1`, which activation is on record?
A: -9.54% (inactive)

Q: How did the activation turn out when `COc1ccc(Cn2c(=O)oc3ccccc32)cc1` was run?
A: -4.8% (inactive)

Q: How did the activation turn out when `Cc1cc(C)n2nc(C(=O)N3CCN(Cc4ccc5c(c4)OCO5)CC3)nc2n1` was run?
A: -11.3% (inactive)

Q: For `CC1(C)CC(=O)C=C(c2ccc(COC(=O)c3cc(F)cc(F)c3)cc2)C1=O`, which activation is on record?
A: 4.64% (inactive)

Q: With `Cc1ccc(C(=O)N[C@H](C(=O)N2CCN(c3ncccn3)CC2)C(C)C)cc1` as the compound, how does the activation read?
A: -3.29% (inactive)

Q: How did the activation turn out when `O=C(NCCS(=O)(=O)N1CCN(c2ccccc2)CC1)c1cc(=O)c2ccccc2o1` was run?
A: -13.1% (inactive)

Q: Which activation does the source give for `COc1ncnc2c1ncn2CCCNCCN1CCOCC1` here?
A: 4.38% (inactive)

Q: `O=C(O)C1=C(C(=O)O)C2CCC1C2` was tested. Which activation did it give?
A: 19.1% (active)

Q: For `C[C@@H]1CN([C@H](C)CO)C(=O)c2cc(Br)cnc2O[C@@H]1CN(C)Cc1cncnc1`, which activation is on record?
A: 2.5% (inactive)

Q: How did the activation turn out when `O=c1[nH]c2ccccc2n1C1CCN(CCOc2ccccc2)CC1` was run?
A: -11% (inactive)

Q: `O=C(CCc1ccc(O)cc1)NN=Cc1cc(Br)ccc1O` was tested. Which activation did it give?
A: -5.67% (inactive)

Q: With `O=C(COC(=O)c1cncc(Br)c1)Nc1ccc(S(=O)(=O)N2CCOCC2)cc1` as the compound, how does the activation read?
A: -6.43% (inactive)

Q: Which activation does the source give for `COc1ccc([N+](=O)[O-])cc1C1NN=C(c2cccc3ccccc23)S1` (centres undefined) here?
A: 20.8% (active)

Q: Which activation does the source give for `COc1ccc2nc(-c3ccccn3)ccc2c1` here?
A: -2.17% (inactive)

Q: How did the activation turn out when `CCOC(=O)c1c(C)[nH]c(C)c1C(=O)COC(=O)/C=C/c1cccc([N+](=O)[O-])c1` was run?
A: -7.22% (inactive)

Q: Which activation does the source give for `COc1ccc([N+](=O)[O-])cc1NC(=O)C(C)OC(=O)C1c2ccccc2Oc2ccccc21` (centres undefined) here?
A: -4.93% (inactive)

Q: `CC(C)N=C1CCCC1C(=S)SSC(=S)C1CCCC1=NC(C)C` (centres undefined) was tested. Which activation did it give?
A: -0.99% (inactive)

Q: With `CC(=O)Nc1ccc2nc(NC(=O)CS(=O)(=O)c3ccc(F)cc3)sc2c1` as the compound, how does the activation read?
A: -8.48% (inactive)

Q: How did the activation turn out when `COc1cc2c(=O)n(C)c3ccccc3c2cc1OC` was run?
A: -7.59% (inactive)

Q: For `O=S(=O)(NCCc1ccncc1)c1ccccc1`, which activation is on record?
A: -6.62% (inactive)

Q: `O=C(Nc1ccc2c(c1)[C@@H]1C[C@@H](CC(=O)N3CCCCC3)O[C@@H](CO)[C@@H]1O2)NC1CCCCC1` was tested. Which activation did it give?
A: -11.6% (inactive)

Q: For `COc1ccc(S(=O)(=O)N2CCCCC2)cc1C(=O)NC1CCS(=O)(=O)C1` (centres undefined), which activation is on record?
A: -9.4% (inactive)

Q: How did the activation turn out when `COc1ccc([C@H]2N[C@]3(CCCN(Cc4ccco4)C3=O)[C@H]3C(=O)N(C)C(=O)[C@@H]23)cc1` was run?
A: -1.07% (inactive)

Q: Which activation does the source give for `CCN(CC(=O)Nc1ccc(NC(C)=O)cc1)C(=O)C1CC(=O)N(c2ccc3c(c2)OCCO3)C1` (centres undefined) here?
A: 1.33% (inactive)

Q: How did the activation turn out when `C[C@H]1Cn2cnc(C(=O)N[C@H](C)c3ccccc3)c2C(=O)N1` was run?
A: 1.6% (inactive)

Q: With `C[C@H]1CN([C@@H](C)CO)S(=O)(=O)c2ccc(-c3cccc(F)c3)cc2O[C@@H]1CN(C)C` as the compound, how does the activation read?
A: -5.98% (inactive)

Q: With `COc1ccc(N(CC(=O)NCc2ccc(F)cc2)C(=O)CCC(=O)Nc2nccs2)cc1` as the compound, how does the activation read?
A: -12.4% (inactive)

Q: `Cc1cccc(C(=O)NC2CCN(CC(=O)Nc3cccc(Cl)c3)CC2)c1` was tested. Which activation did it give?
A: -3.65% (inactive)

Q: Which activation does the source give for `CCCCN1C(=O)C(CC(=O)NC(c2ccccc2)c2ccccc2)CC(C(=O)N2CCOCC2)=C1C` (centres undefined) here?
A: -5.21% (inactive)

Q: Which activation does the source give for `COc1ccc(C(=O)OCC(=O)Nc2cc(C)on2)cc1F` here?
A: 1.88% (inactive)

Q: How did the activation turn out when `O=C(NCCN1CCOCC1)c1ccc2c(c1)N(Cc1cccc(Cl)c1)C(=O)c1ccccc1S2(=O)=O` was run?
A: -0.88% (inactive)

Q: With `O=C(NCCc1cccc(F)c1)C1CC(O)CN1C(=O)Nc1ccccc1` (centres undefined) as the compound, how does the activation read?
A: -8.6% (inactive)

Q: With `O=C(CCCN1C(=O)c2cccc3cccc(c23)C1=O)N1CCN(Cc2ccc3c(c2)OCO3)CC1` as the compound, how does the activation read?
A: 18.8% (active)

Q: `Cc1[nH]c2ccccc2c1C(=O)C(=O)NCc1nnnn1-c1cccc(F)c1` was tested. Which activation did it give?
A: -2.65% (inactive)

Q: How did the activation turn out when `C=CCOc1ccccc1CNn1c(C)n[nH]c1=S` was run?
A: 10.7% (inactive)

Q: How did the activation turn out when `COc1ccc(C(CNC(=O)c2ccc(OCc3cscn3)cc2)N2CCCC2)cc1` (centres undefined) was run?
A: 3.82% (inactive)

Q: `COc1ccc(-c2cnc3c(c2)C(=O)N([C@H](C)CO)C[C@@H](C)[C@H](CN(C)Cc2ccccc2)O3)cc1` was tested. Which activation did it give?
A: 5.52% (inactive)

Q: Which activation does the source give for `CC1(C2CC2)NC(=O)N(CC(=O)N2CCN(c3ccccc3F)CC2)C1=O` (centres undefined) here?
A: 1.69% (inactive)

Q: With `CCOC(=O)c1cc(-c2sc(NC(=O)c3ccccc3)nc2C)n(CCO)n1` as the compound, how does the activation read?
A: -2.07% (inactive)

Q: For `C[C@@H]1CN([C@H](C)CO)C(=O)CCCn2nncc2CO[C@@H]1CN(C)S(=O)(=O)c1cccc(C#N)c1`, which activation is on record?
A: 5.67% (inactive)

Q: Which activation does the source give for `COc1ccc(-n2c(-c3ccc(Cl)cc3)n[nH]c2=S)c(OC)c1` here?
A: 13% (inactive)

Q: With `COc1cccc(Nc2nnc(SCC(=O)N3CC(C)OC(C)C3)s2)c1` (centres undefined) as the compound, how does the activation read?
A: 19.7% (active)

Q: Which activation does the source give for `O=C(N=C1SC2CS(=O)(=O)CC2N1Cc1ccccc1)c1ccccc1` (centres undefined) here?
A: 1.79% (inactive)
